Measured values: PubChem BioAssay (Tox21)
Unmarked numbers belong to inactive results. Records with an inconclusive call do not appear. Entries that show only a call come without a potency. Calls of active or inactive are those of the source. Unless noted, calls follow the shape of the dose curve; as a rule, active = well fitted curve in the direction sought with a large enough effect in the repeat runs; inconclusive = weak or mixed curves; inactive = no such curve, though single readings can be large; an effect the other way counts as inactive or inconclusive.

Assays:
[1] = qHTS assay to identify small molecule antagonists of the estrogen related receptor (ERR) signaling pathway - cell viability counter screen (AID 1224818); also: series mostly up to about 46 µM
Outline: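 ERR cells, 2,000 per well, compound added after 6 h and incubated 17.5 h at 37 C. Viability read by CellTiter-Fluor fluorescence after a further 30 min at 37 C.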

[2] = qHTS assay to identify small molecule antagonists of the estrogen related receptor signaling pathway with the pleiotropic PPARgamma coactivator (PGC) cell viability counter screen (AID 1224822; also: series mostly up to about 46 µM)
Outline: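 PGC/ERR cells rested 6 h, then compound-treated 17.5 h at 37 C. CellTiter-Fluor added for 30 min at 37 C, viability measured by fluorescence intensity.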

[3] = qHTS assay to identify small molecule agonists of the estrogen related receptor (ERR) signaling pathway (AID 1224820)
Outline: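 Quantitative HTS of the LOPAC library used NTP ERR reporter cells treated 18 h at 37 C. Signal is luminescence after One-Glo addition and a 30 min room-temperature incubation.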

[4] = system: estrogen-related receptor alpha (ERRalpha) with PGC-1alpha coactivator, human; test: qHTS assay to identify small molecule antagonists of the estrogen related receptor signaling pathway with the pleiotropic PPARgamma coactivator (PGC) (AID 1224821; calls by dose curve;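 also: series mostly up to about 46 µM; lower luminescence signal means antagonism of PGC/ERR signalling; nearly all actives have a fitted effect of over 50% in size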)
Outline: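 Quantitative HTS for antagonism: PGC/ERR cells received compounds after 6 h attachment and were incubated 18 h at 37 C, with luminescence (One-Glo) as the endpoint.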

[5] = qHTS assay to identify small molecule agonists of the estrogen related receptor signaling pathway with the pleiotropic PPARgamma coactivator (PGC) (AID 1224823)
Outline: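 Cell-based luciferase assay in the NTP-supplied PGC/ERR line, 2,000 cells/well; 18 h compound exposure at 37 C, luminescence after One-Glo.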

[6] = qHTS assay for small molecules that induce genotoxicity in human embryonic kidney cells expressing luciferase-tagged ATAD5 (AID 651632); also: nearly all actives have a fitted effect of over 15% in size
Outline: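 HEK293T cells carrying luciferase-tagged ATAD5 were given compound or DMSO vehicle and incubated 16 hr at 37C, 5% CO2. Luciferase activity was read after 30 min at room temperature with Amplite; a rise signals genotoxic stress.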

[7] = qHTS assay for small molecule agonists of the p53 signaling pathway - cell viability (AID 651633; calls by dose curve;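 also: p53RE-bla HCT reporter cells with a stable beta-lactamase p53 reporter; series mostly up to about 83 µM; nearly all actives have a fitted effect of over 30% in size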)
Outline: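 p53RE-bla cells were treated with compound for 16 hours at 37 C. Cytotoxicity was then measured as CellTiter-Glo luminescence after 30 min at room temperature.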

[8] = qHTS assay for small molecules that induce genotoxicity in human embryonic kidney cells expressing luciferase-tagged ATAD5 - cell viability (AID 651634; calls by dose curve; also: nearly all actives have a fitted effect of over 25% in size)
Outline: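 HEK293T cells carrying luciferase-tagged ATAD5, 2,000 cells/well, exposed to compound for 15.5 hr at 37C. Viability read as live-cell protease activity by CellTiter-Fluor fluorescence after 30 min at 37C.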

[9] = qHTS assay to test for compound auto fluorescence at 590 nm (red) in HepG2 cells (AID 720674)
Outline: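 HepG2 cells, 2,000 per well in MEM with 10% FBS, attached overnight at 37 C, then got 23 nL compound or DMSO. After 1 hr at 37 C, 5% CO2, red fluorescence was read at 540/590 nm against Rose Bengal sodium as reference.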

[10] = qHTS assay to test for compound auto fluorescence at 535 nm (green) in HepG2 cells (AID 720675)
[11] = qHTS assay to test for compound auto fluorescence at 460 nm (blue) in HEK293 cells (AID 720678)
Outline: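 Measured: blue fluorescence (Ex 405/Em 460 nm) of compound-treated HEK293 cells, incubated overnight at 37C with 5% CO2 and scaled to triamterene equivalents.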

[12] = qHTS assay to test for compound auto fluorescence at 590 nm (red) in HEK293 cells (AID 720679)
Outline: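 Using HEK293 cells at 2,000 per well, the screen added 23 nL of each compound after cell attachment and incubated overnight (37C, 5% CO2). The plate reader then captured red-label fluorescence, Ex/Em 540/590nm.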

[13] = qHTS assay to test for compound auto fluorescence at 535 nm (green) in HEK293 cells (AID 720680)
[14] = qHTS assay to test for compound auto fluorescence at 460 nm (blue) in HEK293 cell free culture (AID 720681)
Outline: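 Compounds were added to cell-free DMEM with 10% FBS and fluorescence read directly. The blue channel used 405 nm excitation and 460 nm emission, with triamterene as the reference fluorophore.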

[15] = qHTS assay to test for compound auto fluorescence at 535 nm (green) in HEK293 cell free culture (AID 720682)
Outline: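 Using fluorescein as calibrant, autofluorescence was quantified at 485/535 nm in cell-free DMEM containing 10% FBS after pintool addition of compound or vehicle.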

[16] = qHTS assay to test for compound auto fluorescence at 590 nm (red) in HEK293 cell free culture (AID 720683)
Outline: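 Cell-free wells of DMEM with 10% FBS received compound, and intrinsic fluorescence was read at excitation/emission 540/590 nm. Values expressed as equivalence to Rose Bengal sodium.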

[17] = qHTS assay to test for compound auto fluorescence at 590 nm (red) in HepG2 cell free culture (AID 720684)
Outline: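 Compounds are added to culture medium (MEM, 10% FBS) lacking cells, then fluorescence is read at excitation 540 nm, emission 590 nm, with Rose Bengal sodium as the equivalency standard.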

[18] = qHTS assay to test for compound auto fluorescence at 460 nm (blue) in HepG2 cell free culture (AID 720685)
Outline: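 Compound (23 nL) or DMSO pinned into cell-free MEM with 10% FBS; blue fluorescence read at 405/460 nm excitation/emission, expressed as auto-fluorescence equivalency to triamterene.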

[19] = qHTS assay to test for compound auto fluorescence at 460 nm (blue) in HepG2 cells (AID 720687)
Outline: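 HepG2 cells in MEM with 10% FBS, attached overnight at 37 C, were exposed to compound or DMSO for 1 hr at 37 C, 5% CO2. Blue fluorescence was read at 405/460 nm, with triamterene as reference fluorophore.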

[20] = qHTS assay to identify small molecule antagonists of the glucocorticoid receptor (GR) signaling pathway - cell viability counter screen (AID 720693); also: nearly all actives have a fitted effect of over 55% in size
[21] = qHTS assay for identifying genotoxic compounds that show differential cytotoxicity against isogenic chicken DT40 cell lines with known DNA damage response pathways - wild type cell line (AID 743012); also: nearly all actives have a fitted effect of over 60% in size
Outline: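 Wild-type DT40 cells (300/well) exposed to compounds for 40 hours at 37 C/5% CO2. Viability read by CellTiter-Glo luminescence after 30 min at room temperature.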

[22] = qHTS assay for identifying genotoxic compounds that show differential cytotoxicity against isogenic chicken DT40 cell lines with known DNA damage response pathways - Rev3 mutant cell line (AID 743014); also: nearly all actives have a fitted effect of over 55% in size
[23] = qHTS assay for identifying genotoxic compounds that show differential cytotoxicity against isogenic chicken DT40 cell lines with known DNA damage response pathways - Rad54/Ku70 mutant cell line (AID 743015); also: nearly all actives have a fitted effect of over 60% in size
[24] = qHTS assay to identify small molecule antagonists of the androgen receptor (AR) signaling pathway - cell viability counter screen (AID 743033; also: nearly all actives have a fitted effect of over 45% in size)
[25] = qHTS assay to identify small molecule antagonists of the androgen receptor (AR) signaling pathway using the MDA cell line - cell viability counter screen (AID 743041; also: nearly all actives have a fitted effect of over 45% in size)
Outline: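 Same-well cytotoxicity was assessed by CellTiter-Fluor in MDA-kb2 AR-luc cells after 16 h of compound treatment under R1881 agonism.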

[26] = qHTS assay to identify small molecule antagonists of the thyroid receptor (TR) signaling pathway - cell viability counter screen (AID 743064); also: nearly all actives have a fitted effect of over 50% in size
Outline: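 Counter screen for cytotoxicity: compound plus T3 (1 nM final) on GH3.TRE-Luc cells, 23.5 h at 37 °C, then fluorescence viability readout with CellTiter-Fluor.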

[27] = system: thyroid hormone receptor (rat, GH3 cells); test: qHTS assay to identify small molecule agonists of the thyroid receptor (TR) signaling pathway (AID 743066; calls by dose curve)
[28] = target: Estrogen receptor (Homo sapiens) (UniProt P03372); test: qHTS assay to identify small molecule antagonists of the estrogen receptor alpha (ER-alpha) signaling pathway (AID 743069; active = well fitted curve in the direction sought with a large enough effect in the signal ratio in the repeat runs, not every such curve was filed as active; the % refers to the signal ratio)
Outline: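 Reporter cells (ER-alpha-bla, HEK293 background) are conditioned overnight in stripped-serum medium (2% charcoal-stripped FBS). Compound and 17beta-estradiol exposure runs 18 hr at 37C, 5% CO2.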

[29] = qHTS assay to identify small molecule antagonists of the estrogen receptor alpha (ER-alpha) signaling pathway - cell viability counter screen (AID 743074; calls by dose curve;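 also: HEK293 cells carrying ER-alpha-UAS-bla reporter stimulated with 17beta-estradiol; nearly all actives have a fitted effect of over 45% in size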)
[30] = target: Estrogen receptor (Homo sapiens) (UniProt P03372); test: qHTS assay to identify small molecule agonists of the estrogen receptor alpha (ER-alpha) signaling pathway (AID 743075; calls by dose curve;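 also: HEK293 GripTite cells with ER-alpha and UAS-driven beta-lactamase reporter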)
[31] = target: Estrogen receptor (Homo sapiens) (UniProt P03372); test: qHTS assay to identify small molecule agonists of the estrogen receptor alpha (ER-alpha) signaling pathway using the BG1 cell line (AID 743079); also: potency is read from the fitted curve at half-maximal effect; nearly all actives have a fitted effect of over 20% in size
[32] = qHTS assay to identify small molecule antagonists of the estrogen receptor alpha (ER-alpha) signaling pathway using the BG1 cell line (AID 743080; calls by dose curve;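 also: BG1 cells stimulated with 17beta-estradiol alongside compound; series mostly up to about 70 µM; nearly all actives have a fitted effect of over 25% in size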)
Outline: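 Quantitative HTS on the Tox21 10K library: BG1 cells with endogenous ER-alpha and ERE-luciferase reporter, 17beta-estradiol stimulation, 21.5 h compound exposure, luminescence endpoint with parallel fluorescence cytotoxicity counter-read.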

[33] = qHTS assay to identify small molecule antagonists of the estrogen receptor alpha (ER-alpha) signaling pathway using the BG1 cell line - cell viability counter screen (AID 743081);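 also: compound given together with 17beta-estradiol as the ER stimulus; series mostly up to about 70 µM; nearly all actives have a fitted effect of over 45% in size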
[34] = target: Aromatase (Homo sapiens) (UniProt P11511); test: qHTS assay to identify aromatase inhibitors (AID 743083); also: series mostly up to about 70 µM; nearly all actives have a fitted effect of over 55% in size
[35] = qHTS assay to identify aromatase inhibitors - cell viability counter screen (AID 743084);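 also: cells stimulated with testosterone during compound exposure; nearly all actives have a fitted effect of over 55% in size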
[36] = qHTS assay to identify small molecule that activate the aryl hydrocarbon receptor (AhR) signaling pathway - cell viability counter screen (AID 743086)
Outline: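 HepG2-AhR-luc (HG2L7.5c1) cells, 4000/well, treated 24 h at 37 C with compound; viability measured as CellTiter-Fluor fluorescence after 30 min in the same wells as the luciferase read.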

[37] = target: Peroxisome proliferator-activated receptor gamma (Homo sapiens) (UniProt P37231); test: qHTS assay to identify small molecule agonists of the peroxisome proliferator-activated receptor gamma (PPARg) signaling pathway (AID 743094; active = well fitted activation curve with a large enough effect in the signal ratio in the repeat runs, not every such curve was filed as active; the % refers to the signal ratio)
Outline: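 GeneBLAzer PPARg UAS-bla HEK293H cells were plated, rested 5 h, then exposed to compounds for 17 h at 37C. Beta-lactamase activity was read by LiveBLAzer B/G FRET substrate fluorescence after 1 h at room temperature.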

[38] = qHTS assay to identify small molecule antagonists of the estrogen related receptor (ERR) signaling pathway (AID 1224819;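 also: luminescence from an ERR-driven luciferase reporter measured with One-Glo reagent; series mostly up to about 46 µM; nearly all actives have a fitted effect of over 50% in size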)
Outline: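 ERR reporter cell line (NTP) plated at 2,000 cells/well, settled 6 h at 37C/5% CO2, then exposed to LOPAC compounds for 18 h at 37C. One-Glo luciferase luminescence read after 30 min at room temperature.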

[39] = qHTS assay to identify small molecule phospholipidosis (PLD) inducers (AID 1259344; active = well fitted curve in the direction sought with a large enough effect; an effect the other way counts as inactive or inconclusive)
Outline: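 Quantitative HTS in HepG2: compound plus LipidTOX Red dye for 24 h, paraformaldehyde fixation with Hoechst 33342, widefield high-content imaging; amiodarone as positive and DMSO as negative control.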

[40] = target: Nuclear receptor subfamily 1 group I member 2 (Rattus norvegicus) (UniProt Q9R1A7); test: Rat pregnane X receptor (rPXR) activation by small molecules, qHTS assay (AID 1346983); settings: rPXR luciferase reporter cells, One-Glo luminescence, 24 h; max activation: hits give high values; also: nearly all actives have a fitted effect of over 20% in size
Outline: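 Cell-based rPXR activation assay: rPXR cells, 2,000 per well, rested 5hr at 37 C, then exposed to compounds in DMSO for 24 hr at 37 C. Luciferase activity read by One-Glo luminescence after 30 min at room temperature.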

Sequence of Estrogen receptor (Homo sapiens) (P03372 whole entry, looked up): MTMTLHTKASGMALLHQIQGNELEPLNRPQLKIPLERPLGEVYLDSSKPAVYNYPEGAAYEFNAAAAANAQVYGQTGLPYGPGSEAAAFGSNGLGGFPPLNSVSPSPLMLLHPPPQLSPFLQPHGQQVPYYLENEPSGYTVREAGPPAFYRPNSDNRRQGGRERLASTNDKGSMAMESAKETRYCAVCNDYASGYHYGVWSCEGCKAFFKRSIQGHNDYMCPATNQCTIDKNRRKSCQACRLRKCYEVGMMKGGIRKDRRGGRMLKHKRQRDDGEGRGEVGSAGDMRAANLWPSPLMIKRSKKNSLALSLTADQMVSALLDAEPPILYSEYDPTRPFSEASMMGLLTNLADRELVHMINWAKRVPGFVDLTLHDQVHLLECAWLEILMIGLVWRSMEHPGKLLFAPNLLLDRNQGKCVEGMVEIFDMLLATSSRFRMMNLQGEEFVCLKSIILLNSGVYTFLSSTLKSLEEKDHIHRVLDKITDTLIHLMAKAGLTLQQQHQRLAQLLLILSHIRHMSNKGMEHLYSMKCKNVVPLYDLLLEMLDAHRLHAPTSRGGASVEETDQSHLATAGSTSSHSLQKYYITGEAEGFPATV
Sequence of Aromatase (Homo sapiens) (P11511 whole entry, looked up): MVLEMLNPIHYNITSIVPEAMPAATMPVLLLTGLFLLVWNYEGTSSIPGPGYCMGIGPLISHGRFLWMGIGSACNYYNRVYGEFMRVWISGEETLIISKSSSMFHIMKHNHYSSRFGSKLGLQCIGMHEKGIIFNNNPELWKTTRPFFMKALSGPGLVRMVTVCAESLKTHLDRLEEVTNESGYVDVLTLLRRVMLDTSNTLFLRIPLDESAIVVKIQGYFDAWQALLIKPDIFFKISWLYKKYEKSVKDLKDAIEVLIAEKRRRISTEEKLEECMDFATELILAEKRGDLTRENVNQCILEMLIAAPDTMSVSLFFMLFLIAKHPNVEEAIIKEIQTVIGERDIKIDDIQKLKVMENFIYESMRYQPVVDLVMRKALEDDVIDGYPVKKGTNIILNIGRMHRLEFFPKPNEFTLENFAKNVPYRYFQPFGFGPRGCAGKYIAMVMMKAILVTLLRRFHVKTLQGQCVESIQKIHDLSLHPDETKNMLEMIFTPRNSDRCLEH
Sequence of Peroxisome proliferator-activated receptor gamma (Homo sapiens) (P37231 whole entry, looked up): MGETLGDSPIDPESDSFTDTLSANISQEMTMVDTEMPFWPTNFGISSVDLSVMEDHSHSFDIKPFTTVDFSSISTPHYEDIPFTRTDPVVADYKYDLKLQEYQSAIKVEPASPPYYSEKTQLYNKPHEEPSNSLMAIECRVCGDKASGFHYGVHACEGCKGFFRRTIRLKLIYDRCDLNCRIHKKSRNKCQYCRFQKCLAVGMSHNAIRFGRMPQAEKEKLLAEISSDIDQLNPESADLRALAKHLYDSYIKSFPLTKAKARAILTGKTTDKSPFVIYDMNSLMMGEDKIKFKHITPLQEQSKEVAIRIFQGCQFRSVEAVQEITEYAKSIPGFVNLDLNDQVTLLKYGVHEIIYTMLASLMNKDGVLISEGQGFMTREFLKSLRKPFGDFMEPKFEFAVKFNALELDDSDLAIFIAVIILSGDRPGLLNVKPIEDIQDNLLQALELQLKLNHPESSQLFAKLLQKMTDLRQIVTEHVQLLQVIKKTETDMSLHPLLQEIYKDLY
Sequence of Nuclear receptor subfamily 1 group I member 2 (Rattus norvegicus) (Q9R1A7 whole entry, looked up): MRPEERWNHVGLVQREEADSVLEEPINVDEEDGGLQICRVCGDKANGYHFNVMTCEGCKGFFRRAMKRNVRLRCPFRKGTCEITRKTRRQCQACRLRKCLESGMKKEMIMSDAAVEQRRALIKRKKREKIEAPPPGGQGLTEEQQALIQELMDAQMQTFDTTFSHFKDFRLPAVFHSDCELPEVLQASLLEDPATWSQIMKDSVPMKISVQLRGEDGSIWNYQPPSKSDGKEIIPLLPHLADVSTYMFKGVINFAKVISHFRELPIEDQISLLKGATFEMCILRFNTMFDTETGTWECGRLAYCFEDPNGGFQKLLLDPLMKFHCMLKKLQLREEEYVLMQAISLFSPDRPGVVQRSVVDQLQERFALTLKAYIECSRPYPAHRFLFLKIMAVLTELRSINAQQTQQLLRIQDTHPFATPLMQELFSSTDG

Q: What does the source list for `NC1CC1c1ccccc1` (stereo unspecified)?
A: Potency [1]: inactive; Potency [2]: inactive

Q: What does the source list for `C[N+]1(C)C2CC(OC(=O)[C@H](CO)c3ccccc3)CC1C1OC12` (stereo partly specified)?
A: Potency [1]: inactive; Potency [2]: inactive

Q: Which Potency [1] does the source give for `Oc1ccc2c3c1O[C@H]1c4oc5ccccc5c4C[C@@]4(O)C(C2)N(CC2CC2)CCC314` (stereo partly specified) here?
A: The Potency was “inactive”.

Q: What about the Potency [3] of the same compound?
A: Its Potency is “inactive”.

Q: What about the Potency [4] of the same compound?
A: The Potency was “inactive”.

Q: And the Potency [2]?
A: Its Potency is “inactive”.

Q: And the Potency [5]?
A: Its Potency is “inactive”.

Q: What does the source list for `c1ccc(C2(c3ccccc3)CC2C2=NCCN2)cc1` (stereo unspecified)?
A: Potency [6]: inactive; Potency [7]: inactive; Potency [8]: inactive; outcome [9]: inactive; Potency [10]: inactive; Potency [11]: inactive; outcome [12]: inactive; Potency [13]: inactive; Potency [14]: inactive; Potency [15]: inactive; outcome [16]: inactive; outcome [17]: inactive; Potency [18]: inactive; Potency [19]: inactive; Potency [20]: inactive; Potency [21]: inactive; Potency [22]: inactive; Potency [23]: inactive; Potency [24]: inactive; Potency [25]: inactive; Potency [26]: inactive; Potency [27]: inactive; Potency [28]: inactive; Potency [29]: inactive; Potency [30]: inactive; Potency [31]: 0.7 nM (active); Potency [32]: inactive; Potency [33]: inactive; Potency [34]: inactive; Potency [35]: inactive; Potency [36]: inactive; Potency [37]: inactive; Potency [1]: inactive; Potency [38]: inactive; Potency [3]: inactive; Potency [2]: inactive; Potency [5]: inactive; Potency [39]: inactive; max activation [40]: -1.58%

Q: For `Cc1o[nH]c(=O)c1CC(N)C(=O)O` (stereo unspecified), which Potency [1] is on record?
A: The Potency was “inactive”.

Q: And the Potency [2]?
A: The Potency was “inactive”.

Q: Which Potency [1] does the source give for `Cc1nccc2c1[nH]c1ccccc12` here?
A: Its Potency is “inactive”.

Q: And the Potency [3]?
A: Its Potency is “inactive”.

Q: And the Potency [2]?
A: Its Potency is “inactive”.

Q: What about the Potency [5] of the same compound?
A: The Potency was “inactive”.

Q: Which Potency [1] does the source give for `CC[C@@H]1C(=O)OC[C@@H]1Cc1cncn1C` here?
A: The Potency was “inactive”.

Q: And the Potency [2]?
A: The Potency was “inactive”.
